Screens from PubChem BioAssay.
Shown are actives, neighbours in structure and some others; about 3% of the full set was active somewhere.
HMGR II inh = inhibitors of E. faecalis class II HMGR, primary screen, biochemical, Enterococcus faecalis; purified E. faecalis HMGR, NADPH absorbance 340 nm kinetic; inhibition, % at 10 µM; actives 0.41% (n = 190,000);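 active = inhibition above a set limit, the median over all tested compounds plus 3 SD, cut at about 9.5% in these data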;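 note: enzyme runs in reverse so mevalonate oxidation gives rising NADPH absorbance; 0% = complete reaction with DMSO and 100% = background rate lacking mevalonate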
ROMK mod = ROMK potassium channel modulators, primary screen, cell-based, thallium flux, MLSMR library | ATP-sensitive inward rectifier potassium channel 1 (Homo sapiens), P48048 | Tet-inducible ROMK, thallium flux fluorescence; actives lie on both sides | B-score at 10 µM | actives 2% (n = 130,000) | AID 1918, 2009;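 active = signal ratio slope over the read window, or its plate-corrected B-score, at least 3 SD from the plate mean, either direction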;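 note: B-score of the F/F0 ratio slope over 7 to 12 s after thallium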
14-3-3 Bad inh = inhibitors of 14-3-3 zeta/Bad binding, primary screen, biochemical, TR-FRET, bovine 14-3-3 zeta; actives 0.71% (n = 220,000); TR-FRET 14-3-3zeta/Dy647-pBad peptide displacement, 1 h; 14-3-3 protein zeta/delta (Bos taurus), P63103; inhibition, % at 21.7 µM;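 active = inhibition above about 70%, limit read from the data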;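 note: 0% = full 14-3-3 plus peptide FRET controls and 100% = background without 14-3-3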
Target sequence (P63103 whole entry, looked up): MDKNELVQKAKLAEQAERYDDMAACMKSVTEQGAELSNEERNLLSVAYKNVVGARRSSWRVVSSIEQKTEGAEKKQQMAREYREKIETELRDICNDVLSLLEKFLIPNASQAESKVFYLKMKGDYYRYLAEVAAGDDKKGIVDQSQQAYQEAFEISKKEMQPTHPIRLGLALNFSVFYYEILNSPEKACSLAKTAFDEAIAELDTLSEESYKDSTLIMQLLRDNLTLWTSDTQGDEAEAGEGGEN
zVAD death inh = inhibitors of zVAD-triggered necroptosis, primary screen, L929 cells. AID 1377, 2008. actives 0.38% (n = 220,000). viability rescue, % at 10 µM. L929 zVAD necroptosis rescue, ATP luminescence, 24 h; with zVAD 60 µM;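 active = activation, scaled between plate controls, above about 75%, limit read from the data; inactive = activation under that limit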;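 note: 0% = zVAD with DMSO and 100% = DMSO alone without zVAD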
Calpain2 inh = inhibitors of pig calpain II, primary screen, biochemical, fluorogenic peptide substrate, 1536-well. actives 0.37% (n = 220,000). purified calpain II, 30 min. AID 1236, 2008. inhibition, % at 16 µM;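 active = inhibition above about 50%, limit read from the data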
TNF necrop inh = inhibitors of TNF-alpha triggered necroptosis, primary screen, cell-based, Jurkat FADD-/-, single concentration. actives 0.068% (n = 220,000). AID 463075, 2010. activation (protection from cell death), % at 10 µM. Jurkat FADD-/- TNF necroptosis rescue, ATP luminescence, 24 h; 0 = TNF only, 100 = no-TNF cells;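 active = activation, meaning protection from cell death, of at least 50% relative to plate controls; inactive = activation below 50%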;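 note: necroptosis triggered by 40 ng/mL TNF-alpha added together with compound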
Numbers without * were called inactive; . = no result shown; [ ] = dose if it differs, or a comment.

SMILES	HMGR II inh	ROMK mod	14-3-3 Bad inh	zVAD death inh	Calpain2 inh	TNF necrop inh
COc1ccc(-n2cccc2/C=C2\C(=N)N3N=C(c4ccco4)SC3=NC2=O)cc1	-5	-0.43	82*	0	-49	-1
COc1ccc(CNC(=O)C2CCCN2S(=O)(=O)c2ccc(Cl)cc2)cc1 (centres undefined)	18*	.	9	-1	0	-1
COc1ccc(-n2nnnc2S(=O)(=O)CC(=O)N2CCCCC2)cc1	-6	.	5	79*	7	-16
COc1cc(CNCc2ccc(SC)cc2)cc(OC)c1	-3	-2.4	48	0	0	3
CCCc1cc(-c2n[nH]c(=S)n2CC(C)C)cs1	-2	-0.67	-12	0	50*	0
COc1cc(/C=C2\SC(=O)N(c3cccc(Cl)c3)C2=O)cc([N+](=O)[O-])c1O	0	2.1	92*	-1	66*	-1
CCc1[nH]nc2c1C(c1ccc(Br)s1)C(C#N)=C(N)O2 (centres undefined)	-4	-4.2*	-8	0	-27	-9
Cc1ccnc(N/C=C(\C#N)c2nc(-c3cccc(Br)c3)cs2)c1	-7	.	65	0	-54	-2
Oc1ccccc1Nc1ncnc2c1oc1ccccc12	-13	.	73*	0	-30	-2
COc1ccc(-c2cnnc(N/N=C/C(C)=C/c3ccccc3)n2)cc1	-6	.	-5	2	24	3
CC(=O)Oc1cc(C(C)C)c(OCCN(C)C)cc1C	9.7*	-0.64	-6	0	-8	1
O=C(NCc1cccs1)c1cccc(Nc2nc3ccc(Br)cc3[nH]2)c1	-2	.	-1	1	55*	-1
CCOc1ccc(C(C)=O)cc1CN1C(=O)C(=O)N(CC)C1=O	-3	0.032	14	0	25	1
O=C(Nc1nnc(COc2ccc(F)cc2)s1)Nc1ccccc1F	.	0	2	-1	1	0
O=C(Nc1ccc(S(=O)(=O)N2CCN(Cc3ccccc3)CC2)cc1)c1cnccn1	-6	.	0	0	-14	-7
ON/C=N/C(=S)Nc1ncc(C(F)(F)F)cc1Cl	18*	0.32	-11	0	10	0
COc1cccc(CNc2ccc([N+](=O)[O-])cc2C)c1	0	-0.93	-5	1	46	1
Cc1ccc(NC(=O)CN2C(=O)/C(=C3\SC(=S)N(C4CCS(=O)(=O)C4)C3=O)c3ccccc32)cc1 (centres undefined)	0	.	93*[fluorescence artefact?]	3	67*	-10
O=C(CC1SC(=NCc2ccccc2)NC1=O)Nc1ccccc1 (centres undefined)	-5	-0.11	8	1	18	2
CC(=O)c1cccc(NC(=O)NNC(=O)CCC(=O)Nc2ccc(C)c(C)c2)c1	-3	-1	-3	2	10	1
O=C(CN1C(=O)/C(=C2\SC(=S)N(C3CCS(=O)(=O)C3)C2=O)c2ccccc21)Nc1ccccc1 (centres undefined)	-8	.	81*[fluorescence artefact?]	2	48	-12
COc1ccc2cc(C(=O)N3CCCCCC3)sc(=O)c2c1OC	-3	-0.84	10	2	60*	0
CN(C)S(=O)(=O)c1ccc(NC(=S)NC(=O)c2ccc(Br)o2)cc1	-4	2.4*	-2	-1	19	0
CC(C)c1ccc(/C=C/C2=NNC(=O)CC2)cc1	-2	-0.33	2	4	92*	-12
O=C(O)c1cc2cc(Cl)cc(Cl)c2oc1=O	-7	-0.44	83*	0	16	0
SMILES	HMGR II inh	ROMK mod	14-3-3 Bad inh	zVAD death inh	Calpain2 inh	TNF necrop inh
Cc1c(C(=O)Nc2ccccc2)cn2c(nc3ccccc32)c1C#N	-2	-1.6	6	2	-62	2
Cc1nc2ccccn2c1-c1csc(NCc2ccco2)n1	4	.	-4	0	-56	-3
COc1cc(C2C(C#N)=C(N)N(c3cccnc3)C3=C2C(=O)CCC3)ccc1O (centres undefined)	-4	-0.41	-6	0	14	1
O=C(NCC1OCCCN1S(=O)(=O)c1cc(F)ccc1F)C(=O)NC1CCCCC1 (centres undefined)	9.6*	0.032	-6	0	-22	2
COc1ccccc1N(Cc1ccccc1)S(=O)(=O)c1cccc(C(=O)Nc2ccc(C(C)=O)cc2)c1	-1	1.1	-11	1	7	5
Cc1cc(SCC(=O)N(C)C2CCS(=O)(=O)C2)nc2c(C)cccc12 (centres undefined)	-5	-0.13	3	0	32	0
CCC1CCCCN1S(=O)(=O)c1ccc(NC(=O)c2cccs2)cc1 (centres undefined)	11*	.	4	1	24	7
CCN(CC)c1ccc(C(=O)NC(=S)Nc2cc(S(=O)(=O)N3CCOCC3)ccc2-n2cncn2)cc1	-6	.	18	0	58*	-3
CCN(CCNCC(O)COCc1ccc(Cl)cc1)c1cccc(C)c1 (centres undefined)	31*	.	25	0	7	7
Cc1ccc(OCC(O)CN2CCN(Cc3ccc4c(c3)OCO4)CC2)c(C)c1 (centres undefined)	3	.	77*	0	11	-7
Cc1ccc2nc(-c3ccc(NC(=S)NC4CC(C)(C)NC(C)(C)C4)cc3)sc2c1	-2	-0.047	93*	-2	-83	-14
O=C(Nc1nc2ccsc2c(=O)s1)c1ccc(Cl)cc1	.	-0.4	-54	0	-20	0
COc1ccc(CN2C(=O)/C(=C/c3ccc(-c4ccc(Cl)c(C(=O)O)c4)o3)SC2=S)cc1	-2	-0.31	77*	1	-23	0
Cn1cccc1/C=C1\SC(=S)N(NC(=O)c2ccc(F)cc2)C1=O	.	-0.63	0	0	16	2
c1ccc2c(c1)oc1c(Nc3ccc(CN4CCOCC4)cc3)ncnc12	-1	-1	79*	67	0	-8
COc1ccc(C(c2nnnn2Cc2cccs2)N2CCN(c3ccccc3F)CC2)cc1OC (centres undefined)	-4	0.38	83*	1	0	2
Cc1cc(C)n(-c2nc3c(c(=O)n(C)c(=O)n3C)n2CC(O)COc2ccccc2C)n1 (centres undefined)	.	.	.	0	.	-6
C/C(=N\NC(=O)c1cccnc1)c1ccc(OC2OCCOC2Oc2ccc(/C(C)=N/NC(=O)c3cccnc3)cc2)cc1 (centres undefined)	-2	0.89	87*	3	30	0
Clc1ccc(-c2nc(-c3cc4cc(Cl)ccc4o3)cs2)cc1	.	.	0	0	-9	-1
CCOc1ccc(Nc2cc(C)nc(-n3nc(C)cc3C)n2)cc1	-1	2.7*	-4	0	20	-12
Cc1[nH]c2ccccc2c1CCN(Cc1cccnc1)C(=S)Nc1ccc(F)cc1	-2	-0.45	-12	-1	64*	3
